From ChEMBL document CHEMBL1157539, “Thousands of chemical starting points for antimalarial lead identification” (Nature, 2010)

Assays:
Assay type in all cases: functional
[1] = system: Plasmodium falciparum; experiment: GSK_TCMDC: Inhibition of Plasmodium falciparum 3D7 in whole red blood cells, using parasite LDH activity as an index of growth. Test compounds present at 2uM
[2] = system: Plasmodium falciparum; experiment: GSK_TCMDC: Inhibition of Plasmodium falciparum Dd2 in whole red blood cells, using parasite LDH activity as an index of growth. Test compounds present at 2uM
[3] = system: HepG2; experiment: GSK_TCMDC: Percent inhibition of human HepG2 cell line. Test compounds present at 10uM.

**Q.** Cc1cc(=NN=Cc2ccccc2Cl)c2ccccc2[nH]1 was tested. Which Inhibition [1] did it give?
**A.** 100%

**Q.** What about the Inhibition [2] of the same compound?
**A.** 30%

**Q.** What about the Inhibition [3] of the same compound?
**A.** 0%

**Q.** Cc1ccc(S(=O)(=O)NC2=NC(=N)N(OCc3ccc(Cl)c(Cl)c3)C(C)(C)N2)cc1 was tested. Which Inhibition [1] did it give?
**A.** 88%

**Q.** What about the Inhibition [2] of the same compound?
**A.** 0%

**Q.** And the Inhibition [3]?
**A.** 0%

**Q.** Which Inhibition [1] does the source give for Br.CCCC1N=C(N)N=C(N)N1c1ccc(CC)cc1 (stereo not drawn) here?
**A.** 94%

**Q.** And the Inhibition [2]?
**A.** 4%

**Q.** What about the Inhibition [3] of the same compound?
**A.** 11%

**Q.** For CN(C)c1ccc(C(c2ccc(N(C)C)cc2)c2cc([N+](=O)[O-])ccc2Cl)cc1, which Inhibition [1] is on record?
**A.** 96%

**Q.** What about the Inhibition [2] of the same compound?
**A.** 67%

**Q.** What about the Inhibition [3] of the same compound?
**A.** 0%

**Q.** What does the source list for Br.CC(C)Oc1ccc(CCCON2C(=N)N=C(N)NC2(C)C)cc1?
**A.** Inhibition [1]: 96%; Inhibition [2]: 94%; Inhibition [3]: 66%

**Q.** Which Inhibition [1] does the source give for COc1cc(Cc2cnc(N)nc2N)ccc1OCc1ccc(-c2csnn2)cc1 here?
**A.** 97%

**Q.** And the Inhibition [2]?
**A.** 0%

**Q.** And the Inhibition [3]?
**A.** 33%

**Q.** Which Inhibition [1] does the source give for O=C(CCc1cccnc1)Nc1cccc(-c2ccc(-c3nc4cc(C(F)(F)F)ccc4[nH]3)s2)c1 here?
**A.** 89%

**Q.** What about the Inhibition [2] of the same compound?
**A.** 13%

**Q.** And the Inhibition [3]?
**A.** 35%

**Q.** What does the source list for N#CCCN1CCN(Cc2cccc(-c3ccc(-c4nc5cc(C(F)(F)F)ccc5[nH]4)cc3)c2)CC1.O=C(O)C(F)(F)F?
**A.** Inhibition [1]: 100%; Inhibition [2]: 63%; Inhibition [3]: 23%

**Q.** What does the source list for CN(C)CCOc1ccc(-n2c(-c3nonc3N)nc3cncc(-c4ccc(F)cc4)c32)cc1?
**A.** Inhibition [1]: 97%; Inhibition [2]: 7%; Inhibition [3]: 10%

**Q.** What does the source list for COc1ccc2nccc([C@@H](O)CN3CCC(NCc4ccc5c(c4)N(C)C(=O)CO5)CC3)c2c1.O=C(O)C(=O)O?
**A.** Inhibition [1]: 100%; Inhibition [2]: 95%; Inhibition [3]: 0%

**Q.** Which results are given for CC(Cc1ccc(OCCN2CCN(c3cccc(Cl)c3)CC2)cc1)NCC(O)c1cccc(C(F)(F)F)c1.Cl (stereo not drawn)?
**A.** Inhibition [1]: 99%; Inhibition [2]: 98%; Inhibition [3]: 100%
